Assay results published in PubChem BioAssay (NCATS).
“And” between values parts separate entries of the source, which are not always exact repeats. Identical values can stand only once. Inconclusive results are not listed. Where a call stands in place of a potency, no number is given. The source made the active and inactive calls. Unless noted, calls follow the shape of the full dose curve.

Legend:
[1] = molecular target: Androgen receptor (Homo sapiens) (UniProt P10275); test: qHTS assay for small molecule antagonists of androgen receptor signaling (AID 588516; active = well fitted curve in the direction sought with a large enough effect in the signal ratio, with a control signal flat, not every such curve was filed as active; the % refers to the signal ratio)
Sequence of Androgen receptor (Homo sapiens) (P10275 whole entry, looked up): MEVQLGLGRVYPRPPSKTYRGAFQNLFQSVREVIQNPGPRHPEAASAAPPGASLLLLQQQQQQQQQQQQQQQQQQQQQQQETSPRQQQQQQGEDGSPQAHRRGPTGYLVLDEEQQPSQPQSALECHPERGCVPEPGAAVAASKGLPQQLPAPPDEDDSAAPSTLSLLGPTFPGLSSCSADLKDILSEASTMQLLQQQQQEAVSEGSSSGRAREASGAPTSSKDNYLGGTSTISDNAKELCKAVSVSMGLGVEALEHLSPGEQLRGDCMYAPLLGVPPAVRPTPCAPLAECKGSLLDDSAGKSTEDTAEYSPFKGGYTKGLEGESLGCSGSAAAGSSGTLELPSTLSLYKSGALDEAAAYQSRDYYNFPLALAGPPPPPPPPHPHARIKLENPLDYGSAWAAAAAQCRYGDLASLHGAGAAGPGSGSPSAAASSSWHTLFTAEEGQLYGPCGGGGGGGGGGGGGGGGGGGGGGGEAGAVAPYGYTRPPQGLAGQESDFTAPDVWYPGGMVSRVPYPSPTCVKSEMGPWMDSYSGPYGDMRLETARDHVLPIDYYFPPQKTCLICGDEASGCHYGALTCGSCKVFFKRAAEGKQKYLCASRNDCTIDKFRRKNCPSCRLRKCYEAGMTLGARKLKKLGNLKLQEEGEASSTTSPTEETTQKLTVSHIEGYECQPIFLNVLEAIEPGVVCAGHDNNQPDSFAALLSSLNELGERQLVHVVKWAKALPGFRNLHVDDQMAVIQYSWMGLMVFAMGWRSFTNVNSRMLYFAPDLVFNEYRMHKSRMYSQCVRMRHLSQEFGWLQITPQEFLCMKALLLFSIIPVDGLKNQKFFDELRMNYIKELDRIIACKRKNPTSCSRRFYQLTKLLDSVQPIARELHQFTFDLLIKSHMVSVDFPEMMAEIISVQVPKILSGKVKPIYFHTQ
How it was run: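 HEK293 AR-UAS-bla cells, 10% dialyzed FBS medium; cpd titration + R1881 10 nM final, 16 h 37 C; CCF4 2 h RT; FRET ratio; IC50/efficacy via Hill fit.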

[2] = molecular target: Bile acid receptor (Homo sapiens) (UniProt Q96RI1); test: qHTS assay for small molecule antagonists of farnesoid X receptor signaling (AID 588526)
Sequence of Bile acid receptor (Homo sapiens) (Q96RI1 whole entry, looked up): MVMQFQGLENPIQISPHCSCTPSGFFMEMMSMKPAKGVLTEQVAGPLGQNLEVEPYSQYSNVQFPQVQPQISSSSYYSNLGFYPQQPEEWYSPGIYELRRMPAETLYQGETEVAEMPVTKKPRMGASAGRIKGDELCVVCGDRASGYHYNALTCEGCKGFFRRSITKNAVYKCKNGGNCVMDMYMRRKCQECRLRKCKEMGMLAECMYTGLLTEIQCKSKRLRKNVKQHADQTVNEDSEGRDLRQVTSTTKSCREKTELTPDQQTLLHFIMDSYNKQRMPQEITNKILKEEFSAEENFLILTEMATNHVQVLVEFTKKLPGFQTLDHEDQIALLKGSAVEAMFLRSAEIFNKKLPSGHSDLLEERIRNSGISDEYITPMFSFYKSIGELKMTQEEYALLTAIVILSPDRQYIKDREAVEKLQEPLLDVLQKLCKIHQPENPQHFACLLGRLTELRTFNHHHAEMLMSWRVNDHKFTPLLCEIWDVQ
How it was run: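 Antagonist mode: titrated compounds tested against chenodeoxycholic acid stimulation (normalized to 50 uM CDCA and DMSO) in GeneBLAzer HEK293T cells for 16 h. Beta-lactamase read by CCF4 fluorescence; IC50 from Hill fits.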

[3] = molecular target: Glucocorticoid receptor (Homo sapiens) (UniProt P04150); test: qHTS assay for small molecule agonists of glucocorticoid receptor signaling (AID 588532; active = well fitted curve in the direction sought with a large enough effect in the signal ratio, with a control signal flat; the % refers to the signal ratio); settings: HeLa MMTV-bla, beta-lactamase ratio, agonist, 18 h; stronger effect = higher value; percent of dexamethasone control, DMSO zero
Sequence of Glucocorticoid receptor (Homo sapiens) (P04150 whole entry, looked up): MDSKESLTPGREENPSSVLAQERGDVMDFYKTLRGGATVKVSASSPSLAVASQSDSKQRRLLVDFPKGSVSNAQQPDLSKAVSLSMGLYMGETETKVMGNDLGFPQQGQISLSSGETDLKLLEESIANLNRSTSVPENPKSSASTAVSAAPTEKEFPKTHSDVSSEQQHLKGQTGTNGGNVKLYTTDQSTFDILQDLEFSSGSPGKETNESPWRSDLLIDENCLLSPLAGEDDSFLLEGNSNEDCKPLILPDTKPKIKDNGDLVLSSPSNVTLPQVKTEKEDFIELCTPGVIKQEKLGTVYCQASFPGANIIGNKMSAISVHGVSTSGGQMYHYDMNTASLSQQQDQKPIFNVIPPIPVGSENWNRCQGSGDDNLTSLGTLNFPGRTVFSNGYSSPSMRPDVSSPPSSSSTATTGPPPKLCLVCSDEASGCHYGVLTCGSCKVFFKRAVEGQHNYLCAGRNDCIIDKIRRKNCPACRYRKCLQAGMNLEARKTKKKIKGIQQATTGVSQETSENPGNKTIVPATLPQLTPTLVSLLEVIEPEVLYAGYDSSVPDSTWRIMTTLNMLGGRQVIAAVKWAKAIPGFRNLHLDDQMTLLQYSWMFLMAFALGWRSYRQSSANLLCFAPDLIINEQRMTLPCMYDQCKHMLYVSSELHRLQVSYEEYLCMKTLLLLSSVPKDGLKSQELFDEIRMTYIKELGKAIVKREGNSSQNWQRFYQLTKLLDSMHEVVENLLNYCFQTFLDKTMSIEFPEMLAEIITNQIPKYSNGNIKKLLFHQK
How it was run: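 MMTV-bla HeLa beta-lactamase reporter cells in 1% charcoal/dextran FBS medium, compounds up to 92 uM for 18 h at 37 C, CCF4 readout; normalized to 0.1 uM dexamethasone (100%), EC50 and efficacy from Hill fits.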

[4] = molecular target: Peroxisome proliferator-activated receptor gamma (Homo sapiens) (UniProt P37231); test: qHTS assay for small molecule agonists of peroxisome proliferator-activated receptor gamma signaling (AID 588536; active = well fitted curve in the direction sought with a large enough effect in the signal ratio, with a control signal flat, not every such curve was filed as active; the % refers to the signal ratio)
Sequence of Peroxisome proliferator-activated receptor gamma (Homo sapiens) (P37231 whole entry, looked up): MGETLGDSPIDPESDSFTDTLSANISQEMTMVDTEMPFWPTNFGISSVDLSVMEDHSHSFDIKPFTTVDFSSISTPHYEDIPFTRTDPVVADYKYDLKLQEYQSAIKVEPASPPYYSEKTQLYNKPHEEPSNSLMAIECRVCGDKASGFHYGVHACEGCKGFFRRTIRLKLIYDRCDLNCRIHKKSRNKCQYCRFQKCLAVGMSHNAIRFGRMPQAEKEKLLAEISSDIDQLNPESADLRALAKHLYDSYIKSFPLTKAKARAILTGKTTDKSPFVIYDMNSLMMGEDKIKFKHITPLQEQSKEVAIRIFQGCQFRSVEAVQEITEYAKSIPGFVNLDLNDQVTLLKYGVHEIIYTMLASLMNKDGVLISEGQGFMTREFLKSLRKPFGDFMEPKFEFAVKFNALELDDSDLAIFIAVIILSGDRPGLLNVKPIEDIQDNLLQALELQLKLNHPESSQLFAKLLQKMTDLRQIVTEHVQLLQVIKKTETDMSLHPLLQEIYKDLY
How it was run: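 Compound treatment: 16 h, 37 C, HEK293 GeneBLAzer cells. Detection: CCF4, 2 h RT. Values: Hill-fit EC50, efficacy as % of 2 uM rosiglitazone.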

[5] = molecular target: Vitamin D3 receptor (Homo sapiens) (UniProt P11473); test: qHTS assay for small molecule antagonists of vitamin D receptor signaling (AID 588541);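 also: receptor activated by calcitriol during compound treatment; series mostly up to about 77 µM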
Sequence of Vitamin D3 receptor (Homo sapiens) (P11473 whole entry, looked up): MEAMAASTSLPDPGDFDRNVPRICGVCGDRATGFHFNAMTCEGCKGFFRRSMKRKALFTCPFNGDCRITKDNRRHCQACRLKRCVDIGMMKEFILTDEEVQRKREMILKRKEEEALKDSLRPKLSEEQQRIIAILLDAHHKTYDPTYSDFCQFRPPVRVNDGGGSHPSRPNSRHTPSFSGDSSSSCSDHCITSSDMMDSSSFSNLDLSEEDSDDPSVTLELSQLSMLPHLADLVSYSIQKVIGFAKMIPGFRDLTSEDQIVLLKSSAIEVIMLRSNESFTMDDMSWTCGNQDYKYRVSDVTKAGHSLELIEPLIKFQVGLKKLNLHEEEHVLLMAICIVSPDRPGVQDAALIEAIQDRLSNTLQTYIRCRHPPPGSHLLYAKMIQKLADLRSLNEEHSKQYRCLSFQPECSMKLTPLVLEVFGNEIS
How it was run: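 VDR-UAS-bla HEK293T cells in 2% charcoal-stripped FBS were stimulated with 1-alpha,25-dihydroxyvitamin D3 (3 nM final) plus compound for 16 h at 37 C. The beta-lactamase CCF4 readout was normalized to 50 nM agonist and DMSO, and Hill fits gave IC50.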

[6] = molecular target: Vitamin D3 receptor (Homo sapiens) (UniProt P11473); test: qHTS assay for small molecule agonists of vitamin D receptor signaling (AID 588543)
How it was run: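 β-lactamase reporter, VDR-UAS-bla HEK293T, agonist mode. Cells plated 5 h at 37 °C, compound titration 16 h at 37 °C, CCF4 dye 2 h RT, ratio 460/530 nm. Hill fit → EC50, efficacy vs 50 nM 1α,25-(OH)2D3.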

[7] = molecular target: Glucocorticoid receptor (Homo sapiens) (UniProt P04150); test: qHTS assay for small molecule antagonists of glucocorticoid receptor signaling (AID 588533; active = well fitted inhibition curve with a large enough effect in the signal ratio, with a control signal flat, not every such curve was filed as active; the % refers to the signal ratio)
How it was run: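 Antagonist-mode qHTS: compound titrations added to GRE-bla HeLa cells, then dexamethasone 2 nM final; 18 h, 37 C. CCF4 FRET fluorescence normalized to dexamethasone and DMSO; IC50 from Hill fit.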

[8] = qHTS assay for small molecule antagonists of peroxisome proliferator-activated receptor delta signaling (AID 588535; active = well fitted inhibition curve with a large enough effect in the signal ratio, with a control signal flat, not every such curve was filed as active; the % refers to the signal ratio;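 as to max response: cells co-treated with a PPAR-delta agonist as stimulator during compound exposure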); settings: HEK293T PPARd-UAS-bla, beta-lactamase FRET ratio, 18 h; 460 nm channel
How it was run: (§1)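 Fluorescence from CCF4-loaded GeneBLAzer PPAR-delta-UAS-bla HEK293T cells (2 hrs RT loading) quantified reporter inhibition after an 18 hr, 37 C compound exposure across a titration.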

[9] = molecular target: Peroxisome proliferator-activated receptor delta (Homo sapiens) (UniProt Q03181); test: as above
Sequence of Peroxisome proliferator-activated receptor delta (Homo sapiens) (Q03181 whole entry, looked up): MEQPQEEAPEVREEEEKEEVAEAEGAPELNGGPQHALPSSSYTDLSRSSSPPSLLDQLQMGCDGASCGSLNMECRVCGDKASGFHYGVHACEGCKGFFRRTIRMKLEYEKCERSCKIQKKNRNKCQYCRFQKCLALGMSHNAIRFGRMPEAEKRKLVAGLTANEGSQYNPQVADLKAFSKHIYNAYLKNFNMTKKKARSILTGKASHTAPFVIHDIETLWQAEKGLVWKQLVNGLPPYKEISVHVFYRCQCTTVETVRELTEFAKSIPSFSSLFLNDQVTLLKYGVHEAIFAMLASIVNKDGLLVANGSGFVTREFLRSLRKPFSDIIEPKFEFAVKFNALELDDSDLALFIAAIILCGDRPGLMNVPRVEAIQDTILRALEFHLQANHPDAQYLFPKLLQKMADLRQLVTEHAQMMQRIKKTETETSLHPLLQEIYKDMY
How it was run: as §1

[10] = molecular target: Peroxisome proliferator-activated receptor gamma (Homo sapiens) (UniProt P37231); test: qHTS assay for small molecule antagonists of peroxisome proliferator-activated receptor gamma signaling (AID 588537; active = well fitted inhibition curve with a large enough effect in the signal ratio, with a control signal flat, not every such curve was filed as active; the % refers to the signal ratio;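 also: reporter cells co-stimulated with 50 nM rosiglitazone agonist during compound treatment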)
How it was run: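 Fluorescence at 460 and 530 nm (405 nm excitation) reported beta-lactamase cleavage of CCF4 after 2 h room-temperature loading. HEK293 reporter cells in 1% charcoal/dextran-treated FBS had received compound and rosiglitazone for 16 h.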

SMILES | outcome [1] | outcome [2] | activation [3] | outcome [4] | outcome [5] | outcome [6] | outcome [7] | max response [8] | Potency [9] | outcome [10]
CCCCCCCCC/C=C/CC1CC(=O)OC1=O (centres undefined) | inactive | inactive | 0.907% (inactive) | inactive | inactive | inactive | – | – | – | –
c1ccsc1 | inactive | – | – | inactive | inactive | – | inactive | -2.14% | inactive | inactive
Cc1ccc(C#N)cc1 | – | inactive | -8.98% (inactive) | inactive | inactive | inactive | inactive | -7.41% | inactive | inactive
FC(F)(F)c1cccc(Cl)c1 | inactive | inactive | -8.16% (inactive) | – | – | – | inactive | – | – | –
CC#N | – | inactive | -2.4% (inactive) | – | – | – | inactive | 21.5% | inactive | –
CCCOCC(C)OCC(C)O (centres undefined) | inactive | inactive | – | inactive | inactive | inactive | inactive | -11.5% | – | –
CN(C)CCCNCCCN | – | inactive | -1.86% (inactive) | inactive | inactive | inactive | inactive | -8.47% | inactive | inactive
Nc1cccc([N+](=O)[O-])c1 | inactive | inactive | 0.474% (inactive) | inactive | – | – | inactive | – | – | inactive
COc1cccc2sc(N)nc12 | inactive | inactive | – | inactive | inactive | inactive | – | -34.4% | inactive | –
O=C(O)CCSSCCC(=O)O | inactive | inactive | -5.98% (inactive) | inactive | inactive | inactive | inactive | 29.9% | inactive | –
CC/C=C1/OC(=O)c2ccccc21 | inactive | – | -3.66% (inactive) | inactive | inactive | inactive | inactive | 6.22% | inactive | –
CC(C)c1ccccc1 | inactive | inactive | -12.7% (inactive) | inactive | – | inactive | – | – | – | inactive
Nc1cc(S(=O)(=O)O)ccc1O | inactive | – | -0.152% (inactive) | inactive | inactive | inactive | – | 15.9% | inactive | –
CCCC(C)CO (centres undefined) | inactive | inactive | 0.0234% (inactive) | inactive | – | – | inactive | -16% | inactive | inactive
Nc1ccc(Cl)cc1[N+](=O)[O-] | inactive | – | -4.92% (inactive) | inactive | inactive | inactive | inactive | 66.3% | inactive | inactive
CCOc1ccc(NC(C)=O)cc1N | inactive | – | – | inactive | inactive | inactive | – | -0.981% | inactive | –
O=[N+]([O-])c1cc(C(F)(F)F)ccc1Cl | inactive | – | – | inactive | – | – | inactive | – | – | inactive
O=Cc1ccc(Cl)cc1 | inactive | – | – | inactive | inactive | inactive | – | 7.54% | inactive | inactive
O=C1CCCCC1 | inactive | – | -2.34% (inactive) | inactive | inactive | inactive | – | 1.87% | – | inactive
BrC(Br)C(Br)Br | inactive | – | -1.02% (inactive) | inactive | inactive | inactive | – | -3.11% | inactive | inactive

SMILES | outcome [1] | outcome [2] | activation [3] | outcome [4] | outcome [5] | outcome [6] | outcome [7] | max response [8] | Potency [9] | outcome [10]
CCOc1cc(OCC)c(C(C)=O)cc1OCC | inactive | inactive | -0.956% (inactive) | inactive | inactive | inactive | inactive | – | – | inactive
Cc1ccc(S(=O)(=O)NC2CCCCC2)cc1 | – | inactive | -3.36% (inactive) | inactive | – | – | inactive | 42.4% | inactive | –
C=C(C)C(=O)OC | – | inactive | -3.9% (inactive) | inactive | – | – | inactive | -44.8% | inactive | inactive
Cc1ccc(CO)cc1 | – | inactive | -5.3% (inactive) | inactive | inactive | inactive | inactive | 17.6% | inactive | inactive
ClCCl | inactive | – | -3.26% (inactive) | inactive | inactive | inactive | – | 23.4% | inactive | –
O=C(Cl)c1ccccc1[N+](=O)[O-] | inactive | – | – | inactive | – | – | inactive | – | – | –
Cc1ccc(C)cc1 | inactive | inactive | -0.888% (inactive) | – | – | inactive | inactive | -6.55% | inactive | –
Cc1ccc2cccnc2c1 | inactive | inactive | -3.65% (inactive) | inactive | inactive | inactive | inactive | – | – | –
CCC(C)(C)OC | – | inactive | -0.431% (inactive) | inactive | – | – | inactive | 12.9% | inactive | inactive
CCN(Cc1ccccc1)c1ccccc1 | inactive | – | – | inactive | – | – | – | – | – | inactive
CC(C=O)Cc1ccc(C(C)(C)C)cc1 (centres undefined) | inactive | inactive | -5.34% (inactive) | inactive | inactive | inactive | inactive | 41.6% | inactive | inactive
Nc1cccc2c(=O)[nH][nH]c(=O)c12 | – | inactive | 0.411% (inactive) | inactive | – | – | inactive | -7.57% | inactive | inactive
CNC(=O)N(c1ccccc1)c1ccccc1 | inactive | – | – | inactive | – | – | – | – | – | –
CC(=C/C=C/C(C)=C/C=C/C=C(C)/C=C/C=C(C)/C=C/C(=O)O)/C=C/C(=O)O | inactive | inactive | -6.11% (inactive) | inactive | inactive | inactive | inactive | 11.7% | – | inactive
CCCC(Cl)CCCC(Cl)CCC(Cl)CCC(Cl)CCC(Cl)CCCC(Cl)CCC (centres undefined) | inactive | – | – | inactive | inactive | inactive | inactive | -30.6% | inactive | –
CC(=O)CC(C)C | inactive | inactive | 21.2% (inactive) | inactive | inactive | inactive | inactive | 19.2% | – | –
Cc1cccc(C(=O)O)c1 | inactive | – | – | inactive | inactive | inactive | – | -5.23% | inactive | inactive
Cc1ccc(N(C)C)cc1 | inactive | – | -4.85% (inactive) | inactive | inactive | inactive | inactive | 17.3% | inactive | –
CCCCCCCCCCCCC1CO1 (centres undefined) | – | inactive | 0.241% (inactive) | inactive | – | – | inactive | -13.1% | inactive | inactive
O=[N+]([O-])c1ccc(CCO)cc1 | – | inactive | -5.66% (inactive) | inactive | inactive | inactive | inactive | 19.9% | – | inactive

SMILES | outcome [1] | outcome [2] | activation [3] | outcome [4] | outcome [5] | outcome [6] | outcome [7] | max response [8] | Potency [9] | outcome [10]
CCCCC(C=O)CC (centres undefined) | – | inactive | -0.985% (inactive) | inactive | inactive | inactive | inactive | -2.18% | inactive | –
CC(O)CC(C)O (centres undefined) | – | inactive | 0.893% (inactive) | inactive | inactive | inactive | inactive | 7.44% | inactive | inactive
Cc1cccc([N+](=O)[O-])c1C(=O)O | – | inactive | 4.26% (inactive) | inactive | inactive | inactive | inactive | 7.62% | inactive | inactive
CCCCC/C=C/C=C/C=O | – | inactive | -3.04% (inactive) and 0.369% (inactive) | inactive | inactive | inactive | inactive | 16.5% | – | –
Cc1ccc(C)c(N)c1 | – | inactive | -8.67% (inactive) | inactive | inactive | inactive | inactive | 30.9% | inactive | –
C=C(C)C(=O)OCCCCCCCCCC | – | inactive | 8.77% (inactive) | inactive | inactive | inactive | inactive | – | – | inactive
CC(=O)c1cccc([N+](=O)[O-])c1 | – | inactive | 1.38% (inactive) | inactive | inactive | inactive | inactive | 13.5% | inactive | –
C1COC1 | – | inactive | 0.529% (inactive) | inactive | inactive | inactive | inactive | -21% | inactive | inactive
Nc1nc(-c2ccccc2)cs1 | – | inactive | 1.27% (inactive) | inactive | inactive | inactive | inactive | -2.19% | inactive | –
CCCCCCC(=O)O | – | inactive | 2.07% (inactive) | – | inactive | inactive | inactive | -11.6% | inactive | –
c1ccc(Oc2ccccc2)cc1 | – | inactive | 2.66% (inactive) and -3.4% (inactive) | – | inactive | inactive | inactive | -19.2% and -5.05% | – | –
O=Cc1cccc(Br)c1 | – | inactive | -2.28% (inactive) | inactive | inactive | inactive | inactive | 21.9% | inactive | –
Cc1ccccc1C(N)=O | – | inactive | -0.107% (inactive) | inactive | – | – | inactive | 16.7% | – | inactive
C=Cc1ccccc1C=C | – | inactive | 2.03% (inactive) | inactive | inactive | inactive | inactive | -7.99% | inactive | inactive
C=CC(=O)OCCCC | – | inactive | 6.23% (inactive) | – | – | inactive | inactive | -13.6% | inactive | –
CC1CCC2CC1C2(C)C (centres undefined) | – | inactive | -2.14% (inactive) | inactive | – | – | inactive | – | – | inactive
CCCCOCCOCCOCCCC | – | inactive | 9.2% (inactive) | inactive | – | – | inactive | – | – | inactive
CCCCCCCN | – | inactive | 4.22% (inactive) | inactive | inactive | inactive | inactive | 31.2% | – | inactive
